Screen size: about 320,000 compounds; about 2,100 (0.66%) were called active. Another 53% or so got no clear call; they are omitted. The call rests on the fitted dose curve; in most records, active means well fitted inhibition curve with a large enough effect in the signal ratio, with a control signal flat (not every such curve was filed as active); inconclusive means small, poorly fitted or top-dose-only effect, or effect the other way, or a change in a side signal; inactive means flat fitted curve, though single readings scatter; the % refers to the signal ratio. The entries come from a sample that favours actives as a whole.
experiment: qHTS Assay for Lipid Storage Modulators in Drosophila S3 Cells; settings: BODIPY lipid droplet fluorescence, 18-24 h, cells fed with added oleic acid; cell number change: measured here: cell count max response; series mostly up to 46.1 µM; lipid storage change, negative = inhibition: at the top concentration;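 on cell number change: cells counted by Cell Tracker Red CMTPX staining in the red channel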; on lipid storage change, negative = inhibition: on the % scale 0 is the no-effect control and ±100 the full control effect
Method in brief: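 Laser-scanning cytometry quantifies lipid droplet accumulation (500–530 nm total intensity; droplet/cell object ratio) in oleic acid-fed (400 uM added) Drosophila S3 cells treated with a concentration series. 20 uM Triacsin C defined 100% inhibition.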
Potency means the concentration at half of the fitted maximal effect.

**Q.** Which “lipid storage change, negative = inhibition” value does the source give for `CCn1c(C)[n+](CC)c2ccc(S(=O)(=O)N(C)C)cc21` here?
**A.** The value was 2.28% (inactive).

**Q.** What about the cell number change of the same compound?
**A.** Its cell number change is 4.86%.

**Q.** For `O=C(CC(=O)Nc1ccccn1)Nc1ccccn1`, which “lipid storage change, negative = inhibition” value is on record?
**A.** Its value is 6.74% (inactive).

**Q.** And the cell number change?
**A.** The cell number change was 4.61%.

**Q.** For `CCCCCCNC(=O)c1cc(-c2ccco2)nc2ccccc12`, which “lipid storage change, negative = inhibition” value is on record?
**A.** Its value is 0.701% (inactive).

**Q.** What about the cell number change of the same compound?
**A.** The cell number change was -17.2%.

**Q.** Which Potency does the source give for `CN1C/C(=C/c2cccnc2)C(=O)/C(=C/c2cccnc2)C1` here?
**A.** Its Potency is 1.84 µM (active).

**Q.** And the cell number change?
**A.** The cell number change was -16.3%.

**Q.** Which results are given for `Cc1cc(C)cc(-n2c(N)c(C(=O)Nc3c(C)n(C)n(-c4ccccc4)c3=O)c3nc4ccccc4nc32)c1`?
**A.** outcome: inactive; cell number change: 0.326%

**Q.** Which “lipid storage change, negative = inhibition” value does the source give for `CC1(C)Cc2cccc(OCC(=O)NCc3ccc(F)cc3)c2O1` here?
**A.** Its value is 20.4% (inactive).

**Q.** And the cell number change?
**A.** The cell number change was 2.51%.

**Q.** Which “lipid storage change, negative = inhibition” value does the source give for `CC(=O)Nc1ccc(S(=O)(=O)N(C#N)c2nc(N(C)C)nc(N(C)C)n2)cc1` here?
**A.** The value was 0.237% (inactive).

**Q.** And the cell number change?
**A.** Its cell number change is -23%.

**Q.** With `Cc1cc(NC(=O)c2ocnc2C)no1` as the compound, how does the “lipid storage change, negative = inhibition” value read?
**A.** Its value is 9% (inactive).

**Q.** What about the cell number change of the same compound?
**A.** Its cell number change is -15.2%.

**Q.** Which results are given for `Cc1ccc(CSc2nc3ccccc3c(=O)n2C)cc1`?
**A.** Potency: 16.4 µM (active); cell number change: 10.9%

**Q.** Which “lipid storage change, negative = inhibition” value does the source give for `CCO[C@@H]1OC(C(=O)NCc2nc3ccccc3[nH]2)=C[C@H](C)[C@H]1CCCO` here?
**A.** The value was -29% (inactive).

**Q.** And the cell number change?
**A.** The cell number change was -18.5%.

**Q.** Which results are given for `Cc1ccc(S(=O)(=O)N2CCOCC2)cc1NC(=O)COC(=O)CNC(=O)c1ccccc1`?
**A.** lipid storage change, negative = inhibition: 0.338% (inactive); cell number change: 5.41%

**Q.** What does the source list for `Cc1ccc(N2CC(NC(=O)C(=O)c3c[nH]c4ccccc34)CC2=O)cc1C` (centres undefined)?
**A.** outcome: inactive; cell number change: 20.5%

**Q.** Which results are given for `CC(NC(=O)c1cc(S(=O)(=O)N2CCCC2)ccc1Cl)c1ccccn1` (centres undefined)?
**A.** lipid storage change, negative = inhibition: 11.6% (inactive); cell number change: 12.8%

**Q.** Which “outcome” value does the source give for `c1ccc(Cc2nnc3sc(-c4ccccn4)nn23)cc1` here?
**A.** The value was “inactive”.

**Q.** Which results are given for `Cc1ccc(NC(=O)c2ccc(CN3CCc4ccccc4C3)cc2)cc1`?
**A.** lipid storage change, negative = inhibition: 9.69% (inactive); cell number change: 6%

**Q.** Which “lipid storage change, negative = inhibition” value does the source give for `O=C(Nc1ccccc1F)Nc1ccc([N+](=O)[O-])cc1Cl` here?
**A.** Its value is -3.39% (inactive).

**Q.** What about the cell number change of the same compound?
**A.** Its cell number change is 6.06%.

**Q.** Which “lipid storage change, negative = inhibition” value does the source give for `Cc1ccc(C(=O)Nc2ccc(C(F)(F)F)n(C)c2=O)cc1` here?
**A.** Its value is 9.63% (inactive).

**Q.** What about the cell number change of the same compound?
**A.** Its cell number change is 11.7%.

**Q.** Which results are given for `O=C(Nc1ccc(NC(=O)c2ccc(Cl)cc2Cl)cc1)c1ccc2c(c1)OCO2`?
**A.** Potency: 16.4 µM (active); cell number change: -0.901%

**Q.** What does the source list for `Cc1ccccc1S(=O)(=O)NCC1CCCO1` (centres undefined)?
**A.** outcome: inactive; cell number change: -3.81%

**Q.** Which “outcome” value does the source give for `COc1ccc(C(C(=O)NC2CCCC2)N(C(=O)c2ccco2)c2ccc3c(c2)OCO3)cc1OC` (centres undefined) here?
**A.** The value was “inactive”.

**Q.** For `O=c1c2cnn(-c3ccccc3)c2ncn1Cc1ccco1`, which Potency is on record?
**A.** The Potency was 32.6 µM (active).

**Q.** And the cell number change?
**A.** Its cell number change is 1.65%.

**Q.** With `CN1C(=S)SC(C)(C)C1(C)NO` (centres undefined) as the compound, how does the Potency read?
**A.** Its Potency is 1.64 µM (active).

**Q.** What about the cell number change of the same compound?
**A.** Its cell number change is 0.152%.

**Q.** For `CCC(=O)N1CCN(c2ccccc2NC(=O)c2ccc(-c3cccc([N+](=O)[O-])c3)o2)CC1`, which “lipid storage change, negative = inhibition” value is on record?
**A.** The value was 18.4% (inactive).

**Q.** And the cell number change?
**A.** Its cell number change is 8.53%.

**Q.** Which results are given for `Cc1cccc(N2C(=O)CC(N(C(=O)c3ccco3)c3cccc(C)c3)C2=O)c1` (centres undefined)?
**A.** lipid storage change, negative = inhibition: -2.05% (inactive); cell number change: 1.21%

**Q.** Which Potency does the source give for `CN(C)c1ccc(/C=C/C(=O)c2cc(Cl)ccc2O)cc1` here?
**A.** Its Potency is 4.11 µM (active).

**Q.** And the cell number change?
**A.** The cell number change was -22.6%.

**Q.** What does the source list for `Cc1c(NC(=O)CSc2ccccc2C(=O)Nc2cccnc2)c(=O)n(-c2ccccc2)n1C`?
**A.** lipid storage change, negative = inhibition: 0.352% (inactive); cell number change: 13.8%

**Q.** For `CCOc1c(N2CC(C)OC(C)C2)c(=O)c1=O` (centres undefined), which “lipid storage change, negative = inhibition” value is on record?
**A.** Its value is -2.8% (inactive).

**Q.** What about the cell number change of the same compound?
**A.** The cell number change was -16.5%.

**Q.** With `COc1ccc(CC2S/C(=N/N=C/c3ccc(O)cc3)NC2=O)cc1` (centres undefined) as the compound, how does the “lipid storage change, negative = inhibition” value read?
**A.** Its value is -8.38% (inactive).

**Q.** And the cell number change?
**A.** The cell number change was 8.53%.

**Q.** Which “lipid storage change, negative = inhibition” value does the source give for `Cc1cccc(NC(=O)c2cc(Cl)ccc2[N+](=O)[O-])c1` here?
**A.** The value was 4.85% (inactive).

**Q.** Which results are given for `COCCCNC(=O)CCNS(=O)(=O)c1ccc(C)cc1`?
**A.** lipid storage change, negative = inhibition: 8.63% (inactive); cell number change: 9.83%

**Q.** With `COc1cccc(NC(C)(C)c2nnnn2-c2c(C)cccc2C)c1` as the compound, how does the “lipid storage change, negative = inhibition” value read?
**A.** Its value is -0.863% (inactive).

**Q.** And the cell number change?
**A.** Its cell number change is 12.6%.
